A selection: hits, their analogues and other compounds. The true share with any hit is near 3.4%.
GPR151 activ: activators of human GPR151, primary screen, cell-based, PathHunter beta-arrestin, luminescence; activation, % at 11.2 µM; 1% of 650,000 active; PathHunter beta-arrestin GPR151 cells; G-protein coupled receptor 151 (Homo sapiens), Q8TDV0; AID 1508602, 2020; in the data active = activation above about 4.9%;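 note: 0% = median of compound wells and 100% = cells with positive control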
FBW7 activator: FBW7 E3 ligase activators, primary screen, biochemical, AlphaScreen, human. normalized activity (activation), % at 26.1 µM. F-box/WD repeat-containing protein 7 (Homo sapiens), Q969H0. AlphaScreen FBW7–phospho-cyclin E peptide binding, activator screen. 0.13% of 650,000 active; in the data active = normalized activity above about 1.9%;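 note: purified mutant Fbw7 with reduced substrate affinity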
TEAD-YAP block: TEAD-YAP interaction inhibition, primary screen, TEAD-YAP interaction inhibitor project, luminescence, HEK-TIYL cells; 1.4% of 640,000 active; inhibition, % at 9.12 µM; TEAD-Gal4/YAP UAS-luciferase luminescence; in the data active = inhibition above about 32%;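 note: 0% = median of test compound wells and 100% = reference inhibitor wells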
MITF primary: MITF inhibitors, primary screen, biochemical, AlphaScreen, human | 0.91% of 650,000 active | AlphaScreen MITF homodimerization, bead proximity signal | inhibition, % at 2.6 µM | Microphthalmia-associated transcription factor (Homo sapiens), O75030; in the data active = inhibition above about 50%;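 note: 0% = vehicle wells with protein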
Target sequence (O75030 whole entry, looked up): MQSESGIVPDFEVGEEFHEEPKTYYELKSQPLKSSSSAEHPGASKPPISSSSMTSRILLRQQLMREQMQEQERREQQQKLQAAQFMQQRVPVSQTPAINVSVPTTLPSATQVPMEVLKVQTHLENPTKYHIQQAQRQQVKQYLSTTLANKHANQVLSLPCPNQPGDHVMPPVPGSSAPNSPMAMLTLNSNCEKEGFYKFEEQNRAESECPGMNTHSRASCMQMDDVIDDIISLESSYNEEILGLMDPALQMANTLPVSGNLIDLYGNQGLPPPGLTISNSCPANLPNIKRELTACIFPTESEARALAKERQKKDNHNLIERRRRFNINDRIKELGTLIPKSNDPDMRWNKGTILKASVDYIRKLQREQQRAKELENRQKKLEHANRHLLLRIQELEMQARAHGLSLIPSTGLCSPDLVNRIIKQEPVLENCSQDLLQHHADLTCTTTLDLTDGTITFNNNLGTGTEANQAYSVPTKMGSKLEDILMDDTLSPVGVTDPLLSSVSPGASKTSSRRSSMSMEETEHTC
GPR151 conf act: GPR151 activators, triplicate retest, confirmation, cell-based, PathHunter beta-arrestin, luminescence | shares compounds with GPR151 activ | GPR151 PathHunter beta-arrestin cells, 90 min; % of EA-reagent control over plate median | activation, % at 11.2 µM | 6,700 tested, under 10 active;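 active = mean percent activation across replicates above the confirmation screen cutoff of 4.91%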
GPR119 counter: GPR119 activators in beta-arrestin cells, counter-screen for GPR151 activator project, cell-based, PathHunter beta-arrestin, luminescence, triplicate; shares compounds with GPR151 activ; 90 min; 0 = compound-well median, 100 = enzyme-acceptor control; activation, % at 11.2 µM; 0.3% of 6,700 active; AID 1508611, 2020;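 active = mean percent activation in the counterscreen above 29.09%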;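 note: counterscreen on off-target GPR119 to flag nonselective hits from the GPR151 activator screen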
* = called active by the depositor; · = not tested or not shown.

SMILES	GPR151 activ	FBW7 activator	TEAD-YAP block	MITF primary	GPR151 conf act	GPR119 counter
COc1ccc(OC)c(CN2CCN(c3ccccn3)CC2)c1	-1.3	0.0	-4.6	47.0	·	·
CCOc1ccc(NC(=O)CNC(=O)c2ccc(C(C)(C)C)cc2)cc1	9.1*	0.1	7.6	7.5	-0.2	-9.3
COc1ccc2[nH]cc(S(=O)(=O)c3ccc(C)cc3)c(=O)c2c1	-0.9	0.4	6.1	3.9	·	·
O=C(O)CCn1c(=O)oc2cc(S(=O)(=O)O)ccc21	7.5*	-0.1	4.6	4.8	1.6	-1.1
O=C(CNC(=O)c1cccc(F)c1)N/N=C/c1cc(Cl)ccc1O	1.9	-0.1	-4.7	-1.5	·	·
CC(c1ccccc1)C1CC(=O)N(Cc2ccccc2)C1=O (stereo unspecified)	21.8*	0.0	3.9	-0.6	-1.2	3.9
C[C@H](CN)Oc1ncccc1C(=O)Nc1ccc2[nH]ncc2c1	5.7*	-0.1	0.9	-9.3	-0.6	3.5
COc1cc(OC)cc(C(=O)N2CCN(Cc3c[nH]c4ccccc34)CC2)c1	-0.6	0.2	6.6	16.3	·	·
O=C(CCl)Nc1ccc(N2CCCCC2)cc1	1.7	0.2	14.8	-13.2	·	·
c1ccc(-c2nc(NCc3cccnc3)c3ncn(-c4ccccc4)c3n2)cc1	-1.0	-0.1	17.1	2.4	·	·
Cc1ccccc1NC(=O)c1ccc(F)c(S(=O)(=O)N2CCN(c3ccc(F)cc3)CC2)c1	-0.4	0.0	5.4	6.9	·	·
Nc1nc(SCC(=O)Nc2ccc(F)cc2)n[nH]1	0.8	-0.1	12.1	-0.6	·	·
CCOC(=O)COn1c(=O)c(-c2ccc(Oc3ccccc3)cc2)[n+]([O-])c2ccccc21	5.3*	-0.2	-11.8	-10.2	-0.2	-6.3
CNC(=O)C1CN(Cc2ccc3c(c2)OCO3)CCN1C(=O)c1ccc(F)c(F)c1 (stereo unspecified)	7.2*	-0.1	-2.5	2.5	-0.2	-9.4
Cc1cc(CNC2CCN(Cc3ccccc3)CC2)c(C)n1CC(C)C	6.8*	0.1	-1.5	48.5	0.9	13.5
COc1cc(C=Nc2ccc(C)c(F)c2)ccc1OC(C)=O	34.4*	0.1	4.5	-9.0	0.1	-11.4
CCS(=O)(=O)N1CCN(Cc2cc(OC)c(OC)cc2OC)CC1	2.2	0.2	6.0	36.9	·	·
CN1C(=O)/C(=C2/Sc3ccccc3N2C)SC1=Nc1ccc(O)cc1	6.4*	-0.2	-20.6	8.9	-0.4	-8.4
CC(=O)Oc1cccc(/C=C2/C(=O)NN(c3ccc(C)c(C)c3)C2=O)c1	5.0*	0.7	-5.7	1.6	-1.0	-13.4
Nc1ncc(-c2ccccc2)nc1N1CCC(C(=O)O)CC1	0.4	0.2	-21.7	-6.6	·	·
CCOc1ccc(-n2c(-c3ccc(Br)cc3)nc3c(cnn3-c3ccccc3)c2=O)cc1	0.6	0.0	1.9	-6.0	·	·
COc1ccccc1NS(=O)(=O)c1ccc(Cl)c(C(=O)Nc2ccc(Cl)cc2)c1	9.6*	0.0	9.4	5.8	-0.5	-8.2
CCN(CC)CCNC(=O)Cn1c(C)nc2ccccc21	1.3	-0.2	-5.6	13.5	·	·
CC1=C(C(=O)OC(C)(C)C)C(c2ccc(Cl)cc2)C(C#N)=C(SCc2ccc(Cl)cc2)N1 (stereo unspecified)	-0.5	0.7	2.6	9.7	·	·
CS(=O)(=O)Oc1ccc(Cl)cc1/C=C1/N=C(c2cccs2)OC1=O	5.3*	0.2	-5.9	1.8	0.8	-2.6
COc1ccccc1C(=O)Nc1ccc2c(C)cc(=O)oc2c1	17.0*	0.2	-65.0	13.0	-0.7	-5.8
COC(=O)c1c(NC(=S)Nc2cnccn2)sc2c1CCC(C)C2 (stereo unspecified)	1.6	-0.2	-2.2	1.4	·	·

Source: PubChem BioAssay
